# About 79,000 compounds went through this panel and 15% of them were active in at least one assay; those are over-represented in the sample as a whole. Values without a mark were called inactive. Activity calls are given as the source filed them. Rule as the data show it: active = growth inhibition above about 70%; inactive = the rest. Where a SMILES comes first, the peptide text is derived from it. Bridges are numbered along the chain shown (N, C = ends). [ ]: non-standard residue; d: D form. The star is where a group is joined. Cbz = O=C(OCc1ccccc1)*; Aib = CC(C)(N)C(=O)O; OBn = c1ccc(CO*)cc1; βAla = NCCC(=O)O
# Experiments:
# [1] = NCI Yeast Anticancer Drug Screen. Data for the rad50 strain (AID 155);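 also: 0% = growth of vehicle-only cultures of the same strain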; settings: S. cerevisiae rad50 strain growth inhibition; at 50.0 µM; stronger effect = higher value
# In short: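 Readout: growth inhibition relative to vehicle-treated cultures. Compound exposure was carried out in a genetically defined yeast strain deficient in DNA damage repair.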
# [2] = NCI Yeast Anticancer Drug Screen. Data for the mec2-1 strain (AID 157); settings: S. cerevisiae mec2-1 strain, at 50.0 µM, stronger effect = higher value
# In short: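 Strain: mec2-1 (DNA repair/cell cycle alteration). Compound exposure, then growth measured; inhibition expressed relative to vehicle.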
# [3] = NCI Yeast Anticancer Drug Screen. Data for the sgs1 mgt1 strain (AID 161);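 also: 0% = growth of cultures given vehicle only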; settings: S. cerevisiae sgs1 mgt1 strain, at 50.0 µM, stronger effect = higher value
# In short: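 Read-out: growth inhibition vs vehicle controls. Cells: mutant yeast strain deficient in DNA damage repair.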
# [4] = NCI Yeast Anticancer Drug Screen. Data for the cln2 rad14 strain (AID 165);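 also: 0% = growth equal to vehicle treated cultures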; settings: S. cerevisiae cln2 rad14 strain, at 50.0 µM, stronger effect = higher value
# In short: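 Compounds are applied to the cln2 rad14 yeast strain, and growth is then compared with that of vehicle-treated cultures to give inhibition.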
# [5] = NCI Yeast Anticancer Drug Screen. Data for the bub3 strain (AID 167); settings: S. cerevisiae bub3 mutant strain, at 50.0 µM, stronger effect = higher value
# In short: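 Readout: yeast growth inhibition, expressed relative to vehicle-only wells. The test organism is a mutant strain from a panel with lesions in DNA repair or checkpoint genes.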
# [6] = NCI Yeast Anticancer Drug Screen. Data for the mlh1 rad18 strain (AID 175); settings: S. cerevisiae mlh1 rad18 strain growth inhibition; at 50.0 µM; stronger effect = higher value
# In short: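 Read-out is yeast growth inhibition, calculated against vehicle-only controls. The compound was applied to a strain engineered with DNA damage repair alterations.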
Structure (SMILES),growth inhibition [1],growth inhibition [2],growth inhibition [3],growth inhibition [4],growth inhibition [5],growth inhibition [6]
O=c1cc(C(O)C(O)C(O)C(O)CO)[nH]c(=O)[nH]1 (configuration not stated),2.4%,7.1%,9%,24.9%,-5.05%,-4.6%
CN=C(N)SCCCSC(N)=NC,17.6%,14%,28%,30.7%,15.6%,8.5%
CC1C(O)CC2(C(C)C)CC12 (configuration not stated),4.85%,-0.25%,-8.7%,12.3%,-18.1%,-10.4%
CC1(C)NC(=O)C(NC(=O)C(CC(=O)OCc2ccccc2)NC(=O)OCc2ccccc2)CCCCNC(=O)CCNC1=O (configuration not stated) (Cbz-D(OBn)K[Aib][βAla]; lactam 2-C; configuration not given here),-0.7%,-11.6%,-7.95%,20.4%,-2.35%,1.3%
COc1ccc(C(=Nc2ccc(C)cc2)c2ccccc2)cc1,-2.1%,7.2%,-6.05%,-43.6%,-9.1%,-15.6%
C/C(=N\NS(=O)(=O)c1ccccc1)c1ccccc1,5.95%,3.4%,3.5%,28.6%,1.1%,20.5%
CCSc1ccc2c3c(cccc13)C(=O)N(CCc1ccccn1)C2=O,-0.6%,-14.1%,11.8%,2.25%,6.2%,2.8%
CC(=O)OCC(CBr)(CBr)COC(C)=O,8.85%,-41.4%,-6.05%,-102%,-20.8%,23.1%
O=c1oc2ccccc2cc1F,16.4%,7.2%,-9.75%,5.3%,16.9%,21.4%
CC(=O)OCC1OC(Nc2[nH]c(=O)n(C)c(=O)c2-c2csc(N)n2)C(OC(C)=O)C(OC(C)=O)C1OC(C)=O (configuration not stated),-12.8%,-25.6%,-32.9%,27.4%,-8.9%,-8.6%
O=C1CSC(c2cccc([N+](=O)[O-])c2)N1c1ccc(-n2c(-c3ccccc3)nc3ccccc3c2=O)cc1 (configuration not stated),-10.8%,-17.1%,11.9%,-6.8%,34%,7.25%
CCC(=O)Oc1c(C(C)C)cccc1C(C)(C)C,-22%,-31.6%,-19.7%,-8%,-31.4%,-14.8%
CC(C)OP(=O)(OC(C)C)C1C(P(=O)(OC(C)C)OC(C)C)C(F)(F)C1(F)F (configuration not stated),11.4%,10.9%,-7.35%,-2.65%,-2%,14.3%
CNC(=O)Nc1cc(C)ccc1Cl,-0.9%,-6.05%,-8.55%,-70%,1.15%,-6.7%
CC(=O)Nc1cc2c(cc1Br)-c1ccccc1C2=O,-15%,-3.5%,15.4%,-31.7%,9.45%,-2.15%
CC(=O)c1c(C)c(Cl)c(C)c(Cl)c1O,-14.6%,2.75%,17.6%,7.4%,26.4%,7%
O=C1NC2(CCN(CCCC3(c4ccc(F)cc4)OCCO3)CC2)Oc2ccccc21,-11.6%,-35.7%,-1.15%,-11.6%,5.8%,-55.7%
O=C1C(=O)C(c2ccccc2)(c2ccccc2)C(=O)N1c1ccccc1,29.6%,13.2%,0.9%,49.6%,16.4%,-6.7%
O=C(c1ccc2c(c1)no[n+]2[O-])N(CCO)CCO,58.8%,8.45%,47.1%,92.5% (active),28.4%,19.9%

Structure (SMILES),growth inhibition [1],growth inhibition [2],growth inhibition [3],growth inhibition [4],growth inhibition [5],growth inhibition [6]
C=C1CC(C)(Cn2c(N)nc3nc[nH]c3c2=O)OC1=O (configuration not stated),11.7%,5.95%,11.1%,12.9%,14.1%,4.8%
CN(C)CC(CN(C)C)C(=O)/C=C/c1ccc(O)cc1,1.4%,-2.25%,6.05%,6.35%,22.4%,5.5%
CC(=O)NC1C(O)C(O)C(CO)OC1n1ncc(=O)[nH]c1=O (configuration not stated),13.1%,22.8%,-14.2%,-18.9%,-20.4%,-37.9%
COC(=O)/C(C#N)=C(/NCc1ccccc1)Nc1ccccc1,20.8%,-13.1%,-8.2%,11.4%,43.6%,21.4%
CCNC(=O)C(C(=O)OC)c1ccccc1 (configuration not stated),3.7%,-1.5%,5.3%,-3.45%,30.8%,1.2%
C=C1c2nc3ccccc3n2C=C(c2ccc(Cl)cc2)N1c1ccccc1,-4.65%,23.4%,-10.7%,9.7%,-1.6%,33.5%
O=c1[nH]c(C(Cl)(Cl)Cl)nc2ccc(Cl)cc12,-0.3%,8.6%,-1.95%,11.8%,-10.1%,-12.1%
CC(=O)N1Cc2c(nc[nH]c2=O)C1C (configuration not stated),-8.05%,27.4%,-7.6%,14.9%,5.2%,0.45%
CC(=O)CC(=O)Nc1ccccc1C,-5.2%,5.95%,2.4%,-27.4%,-11.2%,-22.7%
COc1ccc(C2S/C(=C\c3cccc(OC)c3)C(=O)N2NC(=O)Cc2ccccc2)cc1 (configuration not stated),-12.8%,-27.1%,-2.75%,-37.5%,-19.4%,-10.8%
CC1=CC(C)(C)NC(=S)N1c1ccc(C)cc1S(=O)(=O)O,28.5%,-1.7%,-18%,-16.2%,7.95%,27.9%
CCOC(=O)CCCCCCCCCCCCCCCCC(=O)OCC,30.9%,-31.9%,-14.2%,19.5%,7.75%,8.9%
CCc1cccc(C)c1NC(=S)NC(=O)c1ccccc1C(=O)NC(=S)Nc1c(C)cccc1CC,12.3%,7.7%,0.95%,20.9%,11.8%,20.4%
CC(O)CCC(C)O (configuration not stated),-19.1%,-24.2%,-4.5%,-4.95%,1.85%,10.2%
COC(=N)CCCl,-1.3%,-3.95%,10.8%,7.2%,-4.55%,1.5%
COc1ccccc1C(=O)Nc1c(C)cccc1Cl,-0.45%,-25.9%,-0.8%,0.4%,-10%,7%
N#Cc1ccc(OCc2nc(N)nc(N)c2-c2ccc(Cl)cc2)cc1,-4.4%,5.35%,-16.4%,-10%,20.8%,14.8%
CC(C)CC1NC(=O)CCC(NC(=O)C(Cc2ccc(O)cc2)NC(=O)OCc2ccccc2)C(=O)NC(Cc2ccccc2)C(=O)NC(Cc2ccccc2)NC1=O (configuration not stated),-24.9%,-21.6%,-24%,8.6%,-7.55%,-18%

# — PubChem BioAssay (NCI)
